Screening results deposited in PubChem BioAssay by several laboratories.
Sampled rows, rich in hits. Any-hit rate of the full collection: about 2.9%.
Bim-Mcl-1 – inhibitors of Bim-Mcl-1 interaction, human | 0.1% of 190,000 active | Q07820 | Bead-based flow cytometry, Bim peptide-Mcl-1 binding | inhibition, % at 10 µM | AID 1009; in the data active means inhibition above about 40%;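 further: 0% = no compound tracer wells and 100% = peptide blocker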
Target sequence (Q07820 whole entry, looked up): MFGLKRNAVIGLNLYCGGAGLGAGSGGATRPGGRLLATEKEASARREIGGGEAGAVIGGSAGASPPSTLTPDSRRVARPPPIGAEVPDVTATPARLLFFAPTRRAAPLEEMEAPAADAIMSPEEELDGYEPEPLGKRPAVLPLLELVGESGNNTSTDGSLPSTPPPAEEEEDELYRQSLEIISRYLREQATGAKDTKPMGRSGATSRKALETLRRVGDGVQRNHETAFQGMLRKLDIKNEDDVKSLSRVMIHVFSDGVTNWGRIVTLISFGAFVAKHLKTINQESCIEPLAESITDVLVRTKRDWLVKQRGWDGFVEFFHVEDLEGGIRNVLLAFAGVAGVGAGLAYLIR
Pf gamet viab – kills late stage P. falciparum gametocytes; 0.065% of 150,000 active; P. falciparum stage V gametocytes, ATP luminescence, 24 h; AID 743093; inhibition, % at 10.9 µM;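 active means inhibition above the mean plus 3 SD of compounds within the control limits, set per campaign, cut at about 38% in these data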;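 further: 0% = DMSO wells and 100% = medium only without gametocytes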
Mcl1-Noxa inh – disrupts binding of human Mcl-1 to Noxa peptide; TR-FRET Mcl-1/Noxa peptide binding, 2 h; AID 1022; 1.5% of 220,000 active; inhibition, % at 21.7 µM;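 active means compounds that cut the protein-peptide binding signal by more than 50% relative to plate controls in a single-dose test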;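 further: His-tagged Mcl-1 with rhodamine Noxa BH3 peptide and terbium anti-His antibody; 0% = Mcl-1 plus Noxa peptide wells and 100% = peptide-only wells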
14-3-3 Bad PPI – disrupts binding of bovine 14-3-3 zeta to phospho-Bad peptide | P63103 | inhibition, % at 21.7 µM | AID 781 | 0.71% of 220,000 active | TR-FRET 14-3-3zeta/Dy647-pBad peptide displacement, 1 h;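 active means inhibition above about 70%, limit read from the data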;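 further: 0% = full 14-3-3 plus peptide FRET controls and 100% = background without 14-3-3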
Hck-Nef inh – inhibitors of human Hck kinase activated by Nef. P08631. inhibition, % at 20 µM. 0.68% of 220,000 active. Recombinant Hck-YEEI plus Nef, Z-Lyte FRET kinase assay. AID 463187;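 active means Hck-Nef kinase inhibition above about 50%, limit read from the data; inactive means inhibition below that limit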;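 further: 0% = DMSO with Hck plus Nef and 100% = Hck alone without Nef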
Mcl1-Bid inh – Mcl-1/Bid interaction inhibition; inhibition, % at 21.7 µM; Q07820; 0.97% of 220,000 active; TR-FRET Mcl-1/Bid-Dy647 peptide binding, 1536-well;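 active means compounds that cut the binding signal by more than half at the single screening dose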;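 further: His-tagged Mcl-1 with europium anti-His antibody binding Bid BH3 peptide; 0% = Mcl-1 plus peptide wells and 100% = peptide-only wells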
* hit, by the source's call; nt = no result shown; ! = a repeat was not active; [ ] = dose if it differs, or a comment.

SMILES	Bim-Mcl-1	Pf gamet viab	Mcl1-Noxa inh	14-3-3 Bad PPI	Hck-Nef inh	Mcl1-Bid inh
CCc1ccc(-c2nc(CN3CCC(C(=O)NCCN(CC)c4ccccc4)CC3)c(C)o2)cc1	0	-1	18	-15	1	-91
CCCCOc1ccc(Cc2c(Cl)nc(SC)nc2N2CCOCC2)cc1	45*	-1	6	-15	2	-15
Brc1c(NC2=NCCN2)ccc2nccnc12	0	nt	59*	0	-5	2
COc1ccccc1NC(=O)c1sc2ncn(Cc3cccc(C)c3)c(=O)c2c1C	1	nt	2	-13	3	-4
O=C(CN1C(=O)c2cccc3cccc1c23)Nc1ccc(S(=O)(=O)N2CCOCC2)cc1	4	18	-148	-14	0	90*
COc1cccc(OC2OC3COC(C)(C)OC3C(O)C2NC(C)=O)c1 (centres undefined)	-1	-24	10	-6	16	-20
CCC(=O)NNc1ncnc2ccccc12	-6	-7	29	15	1	-9
COc1ccc(NC(=O)Nc2nnc(CC(=O)NCc3ccccc3)s2)cc1	0	-9	1	-10	17	91*
COc1cc(SC)ccc1C(=O)N1CCN(Cc2ccccc2)CC1	0	nt	-12	-7	-4	-48
CC(NC(=S)Nc1ccc(Cl)cc1)C(c1ccccc1)N1CCOCC1 (centres undefined)	-2	nt	17	71*	3	-13
CCOC(=O)CSc1nc(C2CC2)cc(-c2ccc(Cl)cc2)c1C#N	-4	nt	3	6	4	97*
Cc1ccnc2ccc(SC(F)(F)F)cc12	2	1	-1	-4	-23	-18
CCN(CC)CCN1C(=O)C(O)=C(C(C)=O)C1c1ccc(OC)c(OC)c1 (centres undefined)	-6	-15	19	5	7	-37
O=C1CCCC(O)=C1N=Nc1ccc(C(=O)O)cc1	nt	-2	54*	51	44	-48
COc1ccc(-c2cc3ccccc3oc2=O)cc1NC(=O)c1ccc([N+](=O)[O-])o1	3	-5	27	80*[fluorescence artefact?]	8	65*
O=C(CN1C(=O)NC(c2ccccc2)(c2ccccc2)C1=O)Nc1ccc2[nH]c(=O)[nH]c2c1	nt	1	64*	1	4	-33
CCOC(=O)c1cn(CC)c2ccc(S(=O)(=O)N3CCC(C)CC3)cc2c1=O	-2	nt	43	1	2	19
CC1(C)CC(O)(CNCc2ccc3c(c2)OCO3)CCO1 (centres undefined)	0	nt	-4	-2	0	-7
O=C(O)c1cccc(-n2cccc2/C=C2\NC(=O)N(Cc3ccc(F)cc3)C2=O)c1	-2	14	12	40	11	-54
COc1ccc(OC)c(Nc2ccc(Nc3cc(OC)ccc3OC)nn2)c1	-7	-12	54*	-7	2	-34
COc1ccc(NC(=S)NCCCN2CCCC2)cc1Cl	-3	-2	25	7	0	-60
COc1cc(Cl)c(C)cc1NC(=O)CSc1nnc(CCC(=O)O)c(=O)[nH]1	0	-12	1	-3	26	-20
CCCCNC(=O)COC(=O)c1cc(Br)ccc1Cl	-5	28	-1	1	1	-5
Cc1cc(C)c[n+](-c2nc3ccccc3nc2C(=C=[N-])C#N)c1	46*!	nt	23	-4	17	-30
Cc1ccc(S(=O)(=O)N2CCN(Cc3ccccc3C(F)(F)F)CC2)cc1	-4	4	0	82*	-1	35
SMILES	Bim-Mcl-1	Pf gamet viab	Mcl1-Noxa inh	14-3-3 Bad PPI	Hck-Nef inh	Mcl1-Bid inh
CCC(C(=O)OCn1nnc2ccccc2c1=O)c1ccccc1 (centres undefined)	0	-14	6	-6	28	3
Nc1c(C(=O)NCCc2ccccc2)sc2nc(N3CCOCC3)c3c(c12)CCCC3	-1	2	-17	-13	11	-57
COc1ccc(OC)c(N2C(=O)[C@@H]3C(c4ccccc4Cl)=NO[C@@H]3C2=O)c1	2	nt	59*	14	4	-40
CCOC(=O)N1CCN(C(=O)COc2ccc3c(c2)C(=O)CC2(CCN(C(C)=O)CC2)O3)CC1	0	14	-14	95*	1	-5
O=[N+]([O-])c1cccc(C2=NC(c3ccccc3)CO2)c1 (centres undefined)	0	nt	2	4	-3	-5
COc1ccc(-c2cc3nc4ccccc4n3c(N)c2C#N)cc1	nt	-20	81*	71*	68*	72*
O=C(Nc1cccnc1)c1cc2c(ccc3ccccc32)o1	0	nt	36	77*	0	26
